Screening data: PubChem, National Center for Advancing Translational Sciences (NCATS)
This is a sample that favours compounds with a hit; in the whole collection about 19% have one here.
Cycloheximide cs = Cycloheximide Counterscreen for Small Molecule Inhibitors of Shiga Toxin; cell reporter, cycloheximide protein synthesis inhibition counterscreen; max response, %; actives 12% (n = 300,000); AID 2314, 2010; in the data active means max response mostly above about 13%, no sharp cut-off; inactive means mostly below about 14%; further: read at 38.3 µM for the half of the compounds with a filed dose
Pf growth 48h = Primary qHTS for delayed death inhibitors of the malarial parasite plastid, 48 hour incubation. P. falciparum luciferase growth in erythrocytes, 48 h. actives 5.9% (n = 310,000). AID 504832, 2011. Potency, µM (doses to about 28.7 µM), most hits filed as inhibitors
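Here the parasites carry a stable luciferase gene and grow inside erythrocytes in Albumax-based RPMI medium with compound for one erythrocytic cycle. Activity is scored as loss of luminescent signal.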
Shiga inhibitor = A qHTS for Small Molecule Inhibitors of Shiga Toxin | Vero cells, Shiga toxin protein synthesis inhibition reporter | inhibition, % at 38.7 µM | actives 9.2% (n = 290,000) | AID 2315, 2010; in the data active means inhibition mostly above about 28%, no sharp cut-off; inactive means mostly below about 43%
SARS PLP yeast = qHTS of Yeast-based Assay for SARS-CoV PLP; S. cerevisiae expressing SARS-CoV PLpro, growth rescue; Potency, µM (doses to about 32.9 µM), hits mostly activators; actives 0.19% (n = 330,000); AID 485353, 2010; calls by dose curve; further: nearly all actives have a fitted effect of over 55% in size
AMA1-RON2 inh = qHTS for Inhibitors of AMA1-RON; Towards Development of Antimalarial Drug Lead: Primary Screen. actives 0.2% (n = 360,000). AlphaScreen AMA1-biotinylated RON2 peptide binding. Potency, µM (highest dose often 58.2 µM), usual class: inhibitors. Plasmodium falciparum AMA1 (3D7) - RON2 peptide interaction; further: nearly all actives have a fitted effect of over 45% in size
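AMA1 (3D7) with his tag at 25 nM final met compounds first, then biotinylated RON2 peptide at 25 nM; detection used donor plus acceptor beads, 10 µg/mL apiece, read by AlphaScreen after 30 min at room temperature.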
Pf growth 96h = Primary qHTS for delayed death inhibitors of the malarial parasite plastid, 96 hour incubation; P. falciparum luciferase reporter growth, 96 h; Potency, µM (highest dose often 28.7 µM), actives largely listed as inhibitors; actives 6.9% (n = 320,000)
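Readout is luminescence from an integrated firefly luciferase in P. falciparum. Red cells, 2% hematocrit and 0.05% parasitemia final, were cultured with compound through two parasite generations (96 hours) at 37 C, 5% CO2.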
Of the large screens only hits and unclear results are named; the others gave an inactive call; ! = not confirmed by another sample. Unless noted, the call rests on the fitted dose curve; in most records, active means well fitted curve in the direction sought with a large enough effect; inconclusive means small, poorly fitted or top-dose-only effect, or another doubt; inactive means no such curve, though single readings can be large; an effect the other way counts as inactive or inconclusive.

CC(CC(=O)O)CC(=O)Nc1ccc(Br)cc1 (stereo unspecified)	Pf growth 48h inconclusive
CC1CCCN(CCCNC(=O)c2ccc3c(c2)N(Cc2ccc(F)cc2)C(=O)c2ccccc2S3=O)C1 (stereo unspecified)	Pf growth 48h 13.1µM, SARS PLP yeast inconclusive, Pf growth 96h 11.7µM
O=C(Nc1nnc(COc2ccccc2)s1)c1ccco1	none (no result: Pf growth 96h)
O=C(Nc1ccc(Cl)cc1Cl)C1CCC(=O)N1Cc1ccccc1Cl (stereo unspecified)	Pf growth 48h inconclusive, Pf growth 96h 8.28µM
CCc1ccccc1NC(=O)C1CCCN(S(=O)(=O)c2ccc3c(c2)CC(C)N3C(C)=O)C1 (stereo unspecified)	Pf growth 48h inconclusive, Pf growth 96h 13µM
Cc1ccc(C2=NN(S(=O)(=O)c3ccccc3)C(c3ccco3)C2)cc1 (stereo unspecified)	Pf growth 48h 9.28µM, Pf growth 96h 11.7µM (no result: Cycloheximide cs, Shiga inhibitor)
C/C(=N\NC(=O)c1ccccc1Cl)c1ccccn1	Cycloheximide cs 28, Pf growth 48h 1.7µM, Shiga inhibitor 85
Cc1ccc(C2CCN(C(=O)Nc3ccc(F)cc3)C2)cc1 (stereo unspecified)	Cycloheximide cs 19, Shiga inhibitor 89, Pf growth 96h inconclusive
Cc1cccn2c(CN(C)CCC3CCCCO3)c(C(=O)N3CCCCC3)nc12 (stereo unspecified)	Pf growth 96h 13µM
O=C(CCc1nnc(COc2ccccc2)o1)NCCc1cccs1	Pf growth 96h 10µM
Cc1cc(=O)oc2cc(NC(=S)NCc3ccccn3)ccc12	Shiga inhibitor 34
COc1ccc([C@H]2N[C@]3(CCCN(Cc4ccccc4)C3=O)[C@H]3C(=O)N(Cc4ccccc4)C(=O)[C@@H]23)cc1	none (no result: Cycloheximide cs, Pf growth 48h, Shiga inhibitor, SARS PLP yeast, Pf growth 96h)
COc1ccc(-c2cc(C(=O)N3CCCCCC3)no2)cc1	Cycloheximide cs 20, Shiga inhibitor 70
CCn1c(O)c(N=NC(=O)c2cccnc2)c2cc(Br)ccc21	Pf growth 48h 10µM, Pf growth 96h inconclusive
CCN(CC)CC#CCC(OC)(c1ccccc1)c1ccccc1	Pf growth 48h inconclusive
Cc1noc(C)c1NC(=O)Nc1ccc2c(c1)CC(=O)N([C@H](C)CO)C[C@@H](C)[C@H](CN(C)CC1CCCCC1)O2	none (no result: Cycloheximide cs, Pf growth 48h, Shiga inhibitor, Pf growth 96h)
CCCNC(=O)C1CCC(CNS(=O)(=O)c2ccc3c(c2)CC(C)N3C(C)=O)CC1 (stereo unspecified)	none
O=C(CN1C(=O)NC(c2ccccc2)(c2ccccc2)C1=O)N1CCN(c2ccc(F)cc2)CC1	Pf growth 48h 12µM, Pf growth 96h inconclusive (no result: Cycloheximide cs, Shiga inhibitor)
O=C1N(c2cccc(Cl)c2)C(c2ccc(Cl)cc2)N2CCCN12 (stereo unspecified)	Pf growth 48h inconclusive, Pf growth 96h inconclusive
CCNC(=O)C1CCCN(C(=O)c2cccc(Cl)c2)CC1 (stereo unspecified)	none (no result: Cycloheximide cs, Pf growth 48h, Shiga inhibitor, SARS PLP yeast, Pf growth 96h)
COc1cc(C(=O)OCCN2CCCCC2)ccc1O	none
CCn1c(SCC(=O)N2CCN(c3ccccc3)CC2)nnc1-c1ccoc1C	none (no result: Pf growth 48h)
O=C(NCCN1CCCCC1)Nc1ccc(Br)cc1	Pf growth 48h inconclusive
O=C1N/C(=C/c2ccc(N3CCOCC3)o2)C(=O)N1c1ccccc1	Cycloheximide cs 20
COc1cccc2c1C(=O)c1c(O)c3c(c(O)c1C2=O)C[C@@](O)(C(C)=O)C[C@@H]3O[C@H]1C[C@H](N)[C@H](O)[C@H](C)O1	Pf growth 48h 0.37µM, Shiga inhibitor 42!, Pf growth 96h 0.59µM
COc1ccc(C(=O)Nc2nnc(-c3ccco3)s2)cc1	Cycloheximide cs 37, Shiga inhibitor 72 (no result: Pf growth 48h)
Cc1c(Cc2ccccc2)sc(NC(=O)c2ccco2)c1C(N)=O	none
CCCNC(=O)C1(C)CCN(Cc2ccc(-n3ccnc3)cc2)C1 (stereo unspecified)	none (no result: Cycloheximide cs, Pf growth 48h, Shiga inhibitor, SARS PLP yeast, Pf growth 96h)
COc1ccc(C(CNC(=O)Cc2ccccc2)N2CCCCC2)cc1 (stereo unspecified)	none
CC(N=C1NS(=O)(=O)c2ccccc21)C(=O)N1CCc2ccccc2C1 (stereo unspecified)	Cycloheximide cs 19, Shiga inhibitor 46
Cc1ccc(N2C(=O)N(CC(=O)C(C)(C)C)c3ccccc3S2(=O)=O)cc1	Pf growth 48h inconclusive, Pf growth 96h inconclusive (no result: AMA1-RON2 inh)
COc1cc(CNc2cc(C)ccc2C)cc(OC)c1OC	Pf growth 48h 5.2µM, Pf growth 96h inconclusive
Cc1nc(-c2ccccc2)cc(-c2ccccc2)n1	none (no result: Cycloheximide cs, Pf growth 48h, Shiga inhibitor, SARS PLP yeast, Pf growth 96h)
CC(C)C(=O)NC(C)C(c1cccs1)N1CCN(c2ccccc2)CC1 (stereo unspecified)	Pf growth 48h inconclusive, Pf growth 96h inconclusive
CCOC(=S)SCC(=O)Nc1nc(-c2ccccc2)cs1	Pf growth 48h inconclusive, Pf growth 96h inconclusive
COc1cc(C(=O)N=c2sc3ccccc3n2C)cc(OC)c1OC	Pf growth 96h inconclusive
O=C(/C=C/c1ccccc1)N(Cc1cccc(Cl)c1)C1CCS(=O)(=O)C1 (stereo unspecified)	Pf growth 48h 6.57µM, Pf growth 96h 4.15µM
CCc1sc(C(=O)NCc2ccccc2)cc1C	none
COc1ccccc1C(=O)Nc1ccc(N2CCN(S(C)(=O)=O)CC2)cc1	Shiga inhibitor 37.1, Pf growth 96h inconclusive
Cc1ccc(NC(=O)c2ccc(C(=O)c3ccccc3)cc2)nc1	none (no result: Cycloheximide cs, Shiga inhibitor)
COc1ccc2oc(C(=O)OCC(=O)Nc3ccccc3OC)c(C)c2c1	none (no result: Cycloheximide cs, Shiga inhibitor)
CCCN(CC(=O)Nc1ccccc1C)C(=O)/C=C/c1ccc(OC)c(OC)c1	none (no result: Cycloheximide cs, Pf growth 48h, Shiga inhibitor, SARS PLP yeast, Pf growth 96h)
Cc1cccc(-c2nnc(SC(C)C(=O)N3CCOCC3)o2)c1 (stereo unspecified)	Pf growth 96h inconclusive
COc1c(OC(C)=O)ccc(/C=C/c2ccc3cccc(OCc4ccccc4)c3n2)c1[N+](=O)[O-]	Cycloheximide cs 35, Pf growth 48h 1.9µM, Shiga inhibitor 53, Pf growth 96h inconclusive
Cc1cc(C)c(NC(=S)NC(=O)c2ccccc2)cc1C	none (no result: Cycloheximide cs, Pf growth 48h, Shiga inhibitor, SARS PLP yeast, Pf growth 96h)
Cc1cc(C(=O)Nc2cccc(C(=O)O)c2)c(C)o1	none (no result: Pf growth 48h)
O=[N+]([O-])c1cccc2ccc(/C=C/c3cccc(Br)c3)nc12	Cycloheximide cs 42, Shiga inhibitor 70
CC(C)(C)n1nc2c(c1NC(=O)Cc1ccc([N+](=O)[O-])cc1)CS(=O)(=O)C2	Pf growth 48h inconclusive
CCCCOCCCNC(=O)C[C@@H]1C[C@@]2(C(=O)OCC)CCCC=C2N(Cc2ccc3c(c2)OCO3)C1=O	none (no result: Cycloheximide cs, Pf growth 48h, Shiga inhibitor, SARS PLP yeast, Pf growth 96h)
O=C(c1ccc(-c2ccc([N+](=O)[O-])cc2)o1)N1CCCC(C(F)(F)F)C1 (stereo unspecified)	Pf growth 48h 9.3µM (no result: Cycloheximide cs, Shiga inhibitor)
O=C(NCCCNC(=O)c1ccc(-c2cccc(Cl)c2)o1)c1cnccn1	Pf growth 48h inconclusive
O=C(CN1C(=O)COc2ccccc21)NCCCN1CCCCC1	Pf growth 96h 1µM
Cc1cc(=O)oc2cc(OCC(=O)N/N=C/c3ccccc3O)ccc12	Pf growth 96h 9.3µM
